According to PubChem BioAssay AID463173 (ICCB-Longwood Screening Facility, Harvard Medical School, 2010):
The campaign covered roughly 52,000 compounds. About 1,700 (3.3%) were called active. The sample as a whole holds a higher share of actives than the screen did. Unmarked numbers belong to inactive results. No stated cut-off is given here; in the data, active means survival mostly below about 52% (no sharp cut-off); inactive means mostly above about 56%.

The molecules below were run on Wild type (assay: growth inhibition of S. aureus wild type versus tarO mutant, primary screen, teichoic acid synthesis inhibitors, RN4220, OD600 (AID 463173)). Conditions: S. aureus RN4220 wild type/DeltatarO growth, OD600, 18 h, active compounds read low, screened at 18.75 µg/mL (by protocol).

Compound | survival
CCOc1cc(C(=O)Nc2cccc3cccnc23)cc(OCC)c1OCC | 23%
Cc1cccc(-c2noc(CN(C(=O)COc3ccc(C(C)C)cc3)C(C)C)n2)c1 | 3% (active)
COc1ccc(CNC(=O)C2CCN(C(=O)N3CCOc4ccc(C)cc43)CC2)cc1 | 80%
CSc1ncc(C(=O)NCc2ccc(F)cc2)c(-c2ccccc2)n1 | 87%
NC(=O)CSc1nnc(COc2ccccc2)n1C1CCCCC1 | 110%
COc1cccc2cc(-c3cn4c(n3)sc3cc(F)ccc34)c(=O)oc12 | 75%
CC(C)N(C(=O)Cn1nnc2ccccc21)C(C(=O)NCc1ccco1)c1ccccc1 (stereo unspecified) | 101%
CCOC(=O)c1sc2sc(C(=O)OCC)c(CN(CC)CC)c2c1CN(CC)CC | 94%
Cn1c(C(=O)NCc2ccc(Cl)cc2)cc2c(=O)n(C)c3ccccc3c21 | 120%
Fc1ccc(NCc2nc3ccccc3n2CCOc2ccccc2Cl)cc1 | 95%
COC(=O)c1sccc1S(=O)(=O)N(CC(=O)NCc1ccc(C)cc1)c1ccc(C)c(C)c1 | 74%
CCc1ccccc1N1CC(c2nc3ccccc3n2CCCCOc2ccccc2OC)CC1=O (stereo unspecified) | 93%
CC1CC(C)CN(C(=O)c2ccc(Cl)cc2)C1 (stereo unspecified) | 117%
CC(C)(C)C(=O)Nc1cccc(-c2cn3cccnc3n2)c1 | 70%
O=C(NC1CCCC1)c1ccc2c(=O)n(Cc3ccccc3)c(SCc3ccccc3F)nc2c1 | -3% (active)
COc1ccc(-c2noc(Cn3c(=O)c4ccccc4n(CC(=O)Nc4cccc(OC)c4)c3=O)n2)cc1 | 82%
Cc1ccc(OC(=O)c2snnc2C)cc1C | 117%
CC1=Nc2ccccc2N=C(C)C1 | 115%
COc1ccc(-c2nc3scc(CCNS(=O)(=O)c4ccccc4F)n3n2)cc1 | 57%
COc1ccc(NC(=O)CC2C(=O)N(c3ccc(F)cc3)C(=O)N2Cc2ccco2)cc1 (stereo unspecified) | 90%
COC(=O)CCN(C(=O)C1CCN(S(=O)(=O)c2c(C)noc2/C=C/c2ccccc2F)CC1)c1ccccc1 | 126%

Compound | survival
COc1ccc(C(=O)NNc2ncnc3c2cnn3-c2ccc(C)cc2C)cc1 | -3% (active)
CCC(C)NC(=O)c1sc2nc(C)c(C(=O)Nc3ccc(Cl)cc3)c(-c3ccc(Br)cc3)c2c1N (stereo unspecified) | 106%
CC1CN(C(=O)C(C)Sc2nc(-c3ccccc3)cc(C(F)(F)F)n2)CC(C)O1 (stereo unspecified) | 101%
COc1cc(C2Nc3ccccc3-c3cc(C)nn32)ccc1O (stereo unspecified) | 139%
CCCCNC(=O)CN1CCN(c2ccc(NC(=O)c3ccc(OC)cc3)cc2C(=O)O)CC1 | 80%
Cc1c(Cl)cccc1NC(=O)CC(c1cccs1)N1Cc2ccccc2C1=O (stereo unspecified) | 0% (active)
CN(C)c1ccc(C(CNS(=O)(=O)c2ccc(Cl)cc2)N2CCCC2)cc1 (stereo unspecified) | -3% (active)
CCC(CC)C(=O)Nc1cc(-c2cccc(C)c2)nn1-c1ccccc1 | 69%
CCn1cc(S(=O)(=O)c2cc(C)cc(C)c2)c(=O)c2cc(F)c(N3CCCCC3)cc21 | 82%
Cc1cccc(OCCCCn2c(C3CC(=O)N(c4ccc(C)cc4C)C3)nc3ccccc32)c1 (stereo unspecified) | 18%
CN(C(=O)CSc1nc2ccc(NC(=O)c3cccs3)cc2s1)c1ccccc1 | 77%
O=C(Cn1c(=O)n(CC2CCCO2)c(=O)c2ccccc21)Nc1cccc(Cl)c1 (stereo unspecified) | 82%
CCCN(C(=O)c1cc2c(s1)-c1ccccc1SC2)c1ccccc1F | 1% (active)
COC(=O)c1cc2sc(C)cc2n1Cc1cccc(OC)c1 | 0% (active)
Cc1cn(C)c(CC(=O)Nc2ccc(F)cc2Cl)c1C(=O)O | 76%
Cc1ccc(-c2csc(=Nc3ccccc3)n2CCCO)cc1 | -7% (active)
Cc1cc(=O)n(Cc2c(F)cccc2Cl)c2c1c(C)nn2C | 71%
CCOC(=O)c1ccc(N2C(=O)c3n[nH]c(C)c3C2c2ccc(CC)cc2)cc1 (stereo unspecified) | 82%
Cc1ccc(Cl)cc1N1CCN(C(=O)C2CCN(S(=O)(=O)c3ccc4c(c3)oc(=O)n4C)CC2)CC1 | 66%
Cc1ccc(-n2c(SCC(=O)N3CCc4ccccc43)nc3c([nH]c4ccccc43)c2=O)cc1 | 120%
